In ChEMBL document CHEMBL3988442, “University of Dundee, Small-Polar-MMV Screening Library” (2021):

biological target: T1, Aspartate--tRNA(Asp/Asn) ligase (Mycobacterium tuberculosis (strain ATCC 25618 / H37Rv)) (UniProt P9WFW3); experiment: Assay for Asp RNA synthetase-1 from Mycobacterium tuberculosis; type: functional; set-up: scale not given: in the data most compounds retested in dose-response had high values; details: 30 µM
T1 sequence (whole entry): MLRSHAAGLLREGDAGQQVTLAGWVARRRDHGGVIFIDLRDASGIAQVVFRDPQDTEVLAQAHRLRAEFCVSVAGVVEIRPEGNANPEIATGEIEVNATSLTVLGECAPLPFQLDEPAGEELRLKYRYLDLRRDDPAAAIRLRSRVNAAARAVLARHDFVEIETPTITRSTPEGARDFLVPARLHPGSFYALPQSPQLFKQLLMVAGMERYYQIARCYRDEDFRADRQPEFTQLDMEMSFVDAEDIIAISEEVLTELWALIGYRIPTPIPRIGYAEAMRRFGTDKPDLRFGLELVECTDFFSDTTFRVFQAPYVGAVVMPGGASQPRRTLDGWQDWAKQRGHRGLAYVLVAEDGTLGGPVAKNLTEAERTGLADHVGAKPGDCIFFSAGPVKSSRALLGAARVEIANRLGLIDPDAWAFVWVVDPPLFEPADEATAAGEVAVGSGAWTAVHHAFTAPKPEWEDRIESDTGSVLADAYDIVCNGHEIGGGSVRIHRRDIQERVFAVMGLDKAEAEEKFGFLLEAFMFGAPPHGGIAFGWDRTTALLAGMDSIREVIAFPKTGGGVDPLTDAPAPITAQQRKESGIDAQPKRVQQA

Row | Structure (SMILES) | Percent Effect [%]
1 | Cn1cnnc1C1CCN(c2cncc(-n3cccn3)n2)CC1 | 0.324
2 | Cc1cc(C)n(CC2CN(CC(=O)Nc3nncs3)CCO2)n1 (stereo not given) | 1.4
3 | COc1ccc(C[C@H]2CN(C(=O)CN(C)C)CC[C@H]2OC)cc1 | 0.341
4 | CC(C)(C)c1nc(CN2CCCC2CCc2ccccc2)no1 (stereo not given) | 2.52
5 | Cc1cc2nc(SCC(=O)N3CCCC3)n(-c3ccccc3)c(=O)c2[nH]1 | 15.3
6 | CCCc1nc(CN2CCOC(Cn3cncn3)C2)no1 (stereo not given) | 0.917
7 | CCc1ccccc1CN1CC[C@@H](NC(=O)c2cccnc2)[C@H](O)C1 | -4.34
8 | Cc1noc(C2CCCCN2C(=O)NC2CCCC2)n1 (stereo not given) | 5.06
9 | CCCN1CCN(C(=O)C(C)n2cc(Br)cn2)CC1 (stereo not given) | 5.74
10 | O=c1n(CCSCc2ccccc2F)nc2ccccn12 | 0.461
11 | CC(=O)N1CCOCC2(CN(Cc3ccc(C)o3)CCO2)C1 (stereo not given) | 1.57
12 | Cc1ccc(NC2CCN(C(=O)CN(C)C3CC3)CC2)nn1 | -0.538
13 | CN(C)CCNC(=O)c1cnc2c(c1)nc(-c1ccccc1Cl)n2C | 3.74
14 | Cc1cc(NC(=O)CN2CCCC2c2noc(C(C)C)n2)n(C)n1 (stereo not given) | -2.48
15 | N#Cc1ncn(CCC(=O)Nc2c(Cl)cccc2Cl)n1 | 6.68
16 | CCN1CCN(C(=O)c2cnn(-c3ccccc3Cl)c2)CC1 | 0.83
17 | CCn1c(C(=O)N2CCN(C(=O)NC(C)C)CC2)cc2ccccc21 | 2.76
18 | CC(C)c1nn(C)c(N2CCOCC2)c1CN[C@H](C)CO | -1.94
19 | CN(C)c1ccc(CN(CCCn2ccnc2)Cc2c[nH]cn2)cc1 | 0.194
20 | CCCc1noc(CCC(=O)N2CCCC2c2ccsc2)n1 (stereo not given) | -1.06
